Compound activity from PubChem.
VACV mCherry inh – vaccinia inhibition (mCherry reporter). Vaccinia virus mCherry reporter infection, fluorescence. Potency, µM (titrated, usually from 36.5 µM), most hits filed as inhibitors. 0.63% of 310,000 active; calls by dose curve; tested in A549 cells; also: nearly all actives have a fitted effect of over 35% in size
HCV inh – blocks hepatitis C virus; Huh7.5.1 HCVcc-Cre infection, luciferase reporter, 44 h; Potency, µM (highest dose often 41.8 µM), actives largely listed as inhibitors; 3.4% of 340,000 active; active = well fitted inhibition curve with a large enough effect; inconclusive = small, poorly fitted or top-dose-only effect, or another doubt; inactive = no such curve, though single readings can be large or run the other way
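Cells (1,000/well) were plated 4 h before compound, then infected with HCVcc-Cre virus (~0.5 moi). After 44 h further culture, infection was read as luciferase luminescence following a 15 min substrate incubation at room temperature.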
VACV Venus inh – vaccinia inhibition (Venus reporter). Vaccinia virus Venus reporter expression, fluorescence. Potency, µM (top dose mostly 36.5 µM), usual class: inhibitors. 0.46% of 330,000 active. AID 720580; calls by dose curve; tested in A549 cells; also: nearly all actives have a fitted effect of over 30% in size
Hits are given with their value; – = inactive; ? = inconclusive; · = not tested or not shown; [ ] = dose if it differs, or a comment. In the library only some 3.3% were active in any assay of this set; here they are far more common.

SMILES	VACV mCherry inh	HCV inh	VACV Venus inh
COC(=O)c1cc2c(ccn2-c2ccc(F)cc2)n1C(C)C	·	–	·
CC1=NN(c2nc3ccccc3[nH]2)C(=O)C1Cc1ccccc1 (stereo not drawn)	–	3.5µM	–
C=C1C([C@@H](O)C[C@H](C)C2O[C@@]3(CCCCO3)CC[C@H]2C)OC2CC[C@@]3(CC[C@@H](/C=C/[C@@H](C)C4CC(C)=C[C@]5(O4)O[C@H](C[C@@](C)(O)C(=O)O)CCC5O)O3)OC2[C@@H]1O (stereo partly drawn)	–[2.01 µM]	·	–[2.01 µM]
COc1ccc(C(C)=O)cc1COC(=O)c1ccc(N)c([N+](=O)[O-])c1	–	11µM	–
CCOC(=O)N1CCC(NC(=O)c2cnn(-c3ccc(C)cc3C)c2C2CCN(C(=O)OC(C)(C)C)CC2)CC1	–	·	–
COc1ccc(CCN2C(=O)c3[nH]nc(-c4ccccc4O)c3C2c2ccc(OC)c(OC)c2)cc1 (stereo not drawn)	–	·	?
CCOc1ccc(CCNC(=O)Cc2ccc(NC(=O)N3CCSc4ncccc43)cc2)cc1	–	·	–
CCCC[C@@H](CNC)NC[C@H](NCCCCC1CCCCC1)C(C)C	–	–	?
COCCNc1nnc(SC(C)C(=O)Nc2ccc(-c3nc4ccc(C)cc4s3)cc2)s1 (stereo not drawn)	?	6.3µM	?
C=C1CCC[C@]2(C)C[C@H]3OC(=O)C(CN4CCCCC4CO)[C@H]3CC12 (stereo partly drawn)	3.16µM	–	2.51µM
O=S(=O)(c1ccc(NC(=S)N/N=C/c2c3ccccc3cc3ccccc23)cc1)N1CCOCC1	–	2.8µM	?
CCOC(=O)c1c(NC(=O)CCS(=O)(=O)c2ccccc2)sc2c1CCN(C(C)C)C2	–	–	?
COc1ccc(OC)c(C(c2c(O)nc(SC)[nH]c2=O)c2c(O)nc(SC)[nH]c2=O)c1	–	–	–
CCC(=O)Nc1cccc(-n2nnnc2SCC(=O)c2ccc(C)c(C)c2)c1	–	11µM	–
Cc1ccc(NC2C(=O)NC(=O)NC2=O)cc1	–	–	–
CN(C)c1ccc(C=O)cc1Cl	–	·	–
CCc1ccccc1N1C(=O)N(CC(=O)c2ccc(Cl)cc2)c2ccccc2S1(=O)=O	–	·	–
COc1ccccc1Cn1c(=S)[nH]c2cc(C(=O)N3CCCC3)ccc2c1=O	·	–	·
O=c1[nH]cnc2c1[nH]c(=S)n2C1O[C@@H](CO)[C@H](O)[C@@H]1O (stereo partly drawn)	–	·	–
O=C(OCc1cccc(C(F)(F)F)c1)c1cc(S(=O)(=O)N2CCOCC2)ccc1F	–	10µM	–
CCCCNc1c(-c2cccc(-c3ccc(OC)cc3)c2)nc2ccc(C)cn12	13µM	?	?
CCOC(=O)c1c(NC(=O)CN2CCCCC2)sc2c1CCN(C(=O)OCC)C2	?	10µM	–
COc1ccc(-n2ncc3c(SCC(=O)N4CCN(c5ccccc5OC)CC4)ncnc32)cc1	·	12.6µM	·
CCOc1ccc(C2CC(=O)NC(NC(=O)c3ccc(C)cc3)=N2)cc1 (stereo not drawn)	–	·	–
O=C1C2C3C=CC(C3=C(c3ccccc3)c3ccccc3)C2C(=O)N1CCO (stereo not drawn)	·	–	·
SMILES	VACV mCherry inh	HCV inh	VACV Venus inh
Cn1c(=O)c2c(nc(NCC3CCCC(CN)C3)n2Cc2ccc(Cl)cc2Cl)n(C)c1=O (stereo not drawn)	·	11µM	·
CN(C)CCCNc1ncnc2scc(-c3ccccc3)c12	–	?	–
O=C(NNC(=O)c1ccc(-n2cncn2)c([N+](=O)[O-])c1)c1ccc(Cl)cc1	–	–	–
COCCCNC(=O)c1ccc(S(=O)(=O)c2ccc(C)cc2)c(NC(C)=O)c1	·	–	·
CC(C(=O)NC1CCCC1)n1c(-c2ccncc2)nc2ccccc21 (stereo not drawn)	–	·	–
COc1cc(=O)n2c(c1C(=O)NCc1ccco1)CCN(Cc1ccc(F)cc1Cl)CC2	–	·	–
CC(=O)c1cccc(Oc2cc(NN3CCCCC3)c([N+](=O)[O-])cc2[N+](=O)[O-])c1	?	8.9µM	?
C#Cc1cccc(C(=O)NCc2nc(-c3ccccc3NC(C)=O)oc2C)c1	–	·	–
COc1cc(C(=O)Nc2ccc(S(=O)(=O)N(C)c3ccccc3)cc2)cc(OC)c1OC	?	?	–
Cn1ncc2c(Nc3ccccc3Cl)nc(Cl)nc21	–	–	–
O=C(O)c1ccccc1C(=O)N1CCN(c2ncccn2)CC1	–	–	–
Cc1nn(-c2ccccc2)c(C)c1C(=O)OCC(=O)NC(=O)NC1CCCC1	·	8.9µM	?
COC(=O)C1CCN(Cc2ccc3c(c2)CN(C(=O)C2CCCN(c4ccccn4)C2)CCO3)CC1 (stereo not drawn)	–	·	–
CCOC(=O)c1cc2c(ccn2-c2ccc(F)cc2)n1CC(=O)N1CCN(C(=O)c2ccco2)CC1	–	?	–
CN(C)CCNC(=O)CN1N=C(c2ccccc2)CCC1=O	–	·	–
Cc1ccc2oc(C(F)(F)C(F)F)cc(=O)c2c1	–	–	–
CCN1CCCC1CNC(=O)c1ccc2c(c1)NC(=O)/C(=C\c1ccc(OC)c(OC)c1)S2 (stereo not drawn)	·	0.79µM	·
COc1ccc(Nc2nc(OC)nc(N3CCOCC3)n2)cc1	·	–	·
O=c1cc(-c2ccccc2)oc2cc(OCc3ccccc3)cc(O)c12	–	?	–
CCN(Cc1ccc(C#CCCO)cc1)CC1CCCN(CCc2cccc(OC)c2)C1 (stereo not drawn)	·	11.2µM	·
